From publication PMC7819943, “Rice protein-binding microarrays: a tool to detect cis-acting elements near promoter regions in rice”
Over roughly 68,000 sequences, “fluorescence intensity (a.u.)” has its median near 9,100; the highest 2% begin near 16,000. This is one part of a sample in which the highest values are shown more often than they occur.

molecular target: OsWRKY34 (Oryza sativa, UniProt Q0JBA9 1-250); assay: protein-binding microarray (RPBM); PBS, 2% BSA, 51.3 ng/ul salmon testes DNA, 50 uM zinc acetate, 200 nM TF, 25 C, 1 h; high values mean tight binding; conditions: protein: recombinant; tags: N-terminal polyhistidine and DsRed monomer fusion (pET32a); label: CyDye5-dUTP incorporated in the synthesized complementary strand; 3' TTTTT single-stranded linker to array surface; dsDNA, one strand shown
Sequence (Q0JBA9 entry or part of it): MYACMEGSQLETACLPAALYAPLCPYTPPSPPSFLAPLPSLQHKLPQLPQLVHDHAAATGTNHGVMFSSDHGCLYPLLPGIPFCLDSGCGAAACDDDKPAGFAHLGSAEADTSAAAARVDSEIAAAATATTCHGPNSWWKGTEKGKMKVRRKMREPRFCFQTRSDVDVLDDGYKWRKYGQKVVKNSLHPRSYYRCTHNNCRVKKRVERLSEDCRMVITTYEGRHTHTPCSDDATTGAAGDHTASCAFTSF
How it was run: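 Per-feature fluorescence intensity (arbitrary units), read on an Axon 4000B scanner, is the binding signal. Transcription factors carrying an N-terminal polyhistidine tag and DsRed fusion were expressed in E. coli BL21-CodonPlus and purified on Ni–NTA. A custom Agilent array, made double-stranded by primer extension with Cy5-dUTP and blocked with 2% BSA, was incubated with 200 nM protein in PBS, 2% BSA, salmon testes DNA and 50 µM zinc acetate at 25 °C for 1 h and then washed.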

Sequence | binding signal
AGTCTTTTTTCATCACATTAACCTATTATACACACATAACCGGAGTCACCTAGTGCAG | 9110 fluorescence intensity (a.u.)
CTTTTATATAGCTTTGTCTAGTCTTGTGAATTCTCAATTGCGGAGTCACCTAGTGCAG | 8530 fluorescence intensity (a.u.)
TCTCTCTCCTTTTGTTGCTTCCATTTCTCGTTCTTGCACGCGGAGTCACCTAGTGCAG | 10500 fluorescence intensity (a.u.)
GGGTTATGTTTCATTTGTATTATTTTCTTAATTCTTACACCGGAGTCACCTAGTGCAG | 12700 fluorescence intensity (a.u.)
CGCCGCCGCCCTCACCCTCGCCGCCGCGCATCCCGCGGTCCGGAGTCACCTAGTGCAG | 8120 fluorescence intensity (a.u.)
CTCTCTCTATCCATCTCTTTCTCTCTCTCTTACACAACAACGGAGTCACCTAGTGCAG | 8150 fluorescence intensity (a.u.)
TCTTGCAATCTTGATCGATAGTCTCCTCCATCTTCTTCGTCGGAGTCACCTAGTGCAG | 8680 fluorescence intensity (a.u.)
CACACCACACACTGATGCAACGGCACTTAAGCGCACGAAGCGGAGTCACCTAGTGCAG | 8060 fluorescence intensity (a.u.)
GCCTACTTAAATTACATTTCCGCACCCACACCACACACACCGGAGTCACCTAGTGCAG | 11400 fluorescence intensity (a.u.)
CTGGGTGTGGGTGTGGGTCTGGGTCTGGGTGGAAGAGGAACGGAGTCACCTAGTGCAG | 21200 fluorescence intensity (a.u.)
GCTCTGAATTTTATTTTTTCCGCTTCTTGATTTCTTCGTTCGGAGTCACCTAGTGCAG | 9450 fluorescence intensity (a.u.)
GTACACGTTACCCGCGTGGGTGTGGGTATGGGGATGATTTCGGAGTCACCTAGTGCAG | 11700 fluorescence intensity (a.u.)
ATTTATAGAGGTTGGGTGTGCATGTGTGGTGAGCATATTTCGGAGTCACCTAGTGCAG | 8820 fluorescence intensity (a.u.)
TTTGTGTCACTTTTAAACATGTTCACGTCATTATTTTAGTCGGAGTCACCTAGTGCAG | 9290 fluorescence intensity (a.u.)
ATTATTGTTGTACAGTTCTTGCCTACAGTTCGGTTTTTCTCGGAGTCACCTAGTGCAG | 19700 fluorescence intensity (a.u.)
CATATTATAAATCATTTGACTTTTTTCATATTCAAAATTTCGGAGTCACCTAGTGCAG | 9090 fluorescence intensity (a.u.)
TTGACCTTTTCTTTGTTGAACGTTGACCGTTCCGTCTTATCGGAGTCACCTAGTGCAG | 14300 fluorescence intensity (a.u.)
TAATGGGATGGGTGAAAAGTTATTGTTTTTGGTAGGCCTTCGGAGTCACCTAGTGCAG | 9640 fluorescence intensity (a.u.)
GACTATCTTGTCGTTCGGTCCAAAAACCGGCGCCTTATGACGGAGTCACCTAGTGCAG | 8300 fluorescence intensity (a.u.)
GCCGTTGACTTTTTATTACATGTTTGACCGTTCGTCTTATCGGAGTCACCTAGTGCAG | 62900 fluorescence intensity (a.u.)

Sequence | binding signal
CTATAATTATTTGTCGACTAAATCTGCCTTTCATCTTTCTCGGAGTCACCTAGTGCAG | 8160 fluorescence intensity (a.u.)
GGTGACGGCGGCTGTCTTCTTCGTAGGGTGCGGGGTGGCTCGGAGTCACCTAGTGCAG | 8880 fluorescence intensity (a.u.)
TGCGGCTTTGATTTGCGGGGTTCACACACGAGTAATTGCACGGAGTCACCTAGTGCAG | 10900 fluorescence intensity (a.u.)
AGATTGTGGTGGGTGTTGATTGTGGTGATCTTGTCCCCTCCGGAGTCACCTAGTGCAG | 13000 fluorescence intensity (a.u.)
ACTTTTTTAAACATGTTTGGCCGTTCGTCTTATTCAAAAACGGAGTCACCTAGTGCAG | 9620 fluorescence intensity (a.u.)
TATGTTCATTTCCTTATTTGCCTCTCGTCATGTCTCTTGACGGAGTCACCTAGTGCAG | 10200 fluorescence intensity (a.u.)
CTCATCCGATTCCTGCGTTTTTCCTGCGCTCCAATCAAACCGGAGTCACCTAGTGCAG | 9990 fluorescence intensity (a.u.)
CCGGTGGGGTGGGGAATTCGGCGGAGGAAGACGACGACGACGGAGTCACCTAGTGCAG | 9250 fluorescence intensity (a.u.)
ACTCCCTCCGTTTCAAAATGTTTGACATCATTGACTTTTTCGGAGTCACCTAGTGCAG | 11100 fluorescence intensity (a.u.)
TCCTCTTCTTCTTCTTCTTCTTCTCGTGGGTGCAAGAAGCCGGAGTCACCTAGTGCAG | 8380 fluorescence intensity (a.u.)
CTCCCTCCGTTTCGAAATGTTTGACGCCGTTGACTTTTTACGGAGTCACCTAGTGCAG | 15900 fluorescence intensity (a.u.)
ATCTCTAATTCTATTGGGTGCATGTATTGTACTATTTATTCGGAGTCACCTAGTGCAG | 9280 fluorescence intensity (a.u.)
TGCGGCCCACCTTTGCTTCTTCGTTGACTTTCTTGCCGTCCGGAGTCACCTAGTGCAG | 26900 fluorescence intensity (a.u.)
TCTCTTCCGGTCGGAAGCTTGCTTTCCTTTTCTTCTTCTTCGGAGTCACCTAGTGCAG | 8360 fluorescence intensity (a.u.)
TAGTTTCTTGTTTTCAGTTTTTTTTTCTTGTCATTTTTTTCGGAGTCACCTAGTGCAG | 19500 fluorescence intensity (a.u.)
AAACAGACCCTTAATATGCTATATTTGTCTCCAATAAAACCGGAGTCACCTAGTGCAG | 8480 fluorescence intensity (a.u.)
GAGTGTAACGGGTGGGGTGGTTTGGAAGGTGATGAGGTATCGGAGTCACCTAGTGCAG | 11300 fluorescence intensity (a.u.)
TAATGTATGACGTCGTTGACTTTTTGTTAAACGTTTGATCCGGAGTCACCTAGTGCAG | 15600 fluorescence intensity (a.u.)
ACCGTCGTCAGCAACGCCGCTACTGCCACTGCAATTGCCGCGGAGTCACCTAGTGCAG | 8320 fluorescence intensity (a.u.)
CGTGCATCCGCTGCGCTGTGCTGCCATTTCTCTTCAGCTTCGGAGTCACCTAGTGCAG | 10600 fluorescence intensity (a.u.)

Sequence | binding signal
TCAGTCTGTACACGCCTACACCAGAGTCCAGTGGTCCTAACGGAGTCACCTAGTGCAG | 8100 fluorescence intensity (a.u.)
ACTTGATTTACGAACAGACATTTTTTATTTTTCTACACCACGGAGTCACCTAGTGCAG | 9230 fluorescence intensity (a.u.)
AGTCCCAAGTCACAACTGACAACAAGGCAACTACTACTACCGGAGTCACCTAGTGCAG | 8360 fluorescence intensity (a.u.)
AAGCGGGGATTTTATGTGGGCAGTGGGTTTTCTTCTTAAACGGAGTCACCTAGTGCAG | 19300 fluorescence intensity (a.u.)
CTCTTGCTGTTTCCTTTGCTCTGTTTCCTCTGCCTGCGCCCGGAGTCACCTAGTGCAG | 8760 fluorescence intensity (a.u.)
ACCGTGTTGCTGCCTGGTGCTCGCTTTGTTCGTAGGCCTTCGGAGTCACCTAGTGCAG | 8520 fluorescence intensity (a.u.)
AGCGCGTCGCTTTCTTTCTTTCTTTCAGTTTTTTTTTTCCCGGAGTCACCTAGTGCAG | 10500 fluorescence intensity (a.u.)
TATCTTGCCTAGCATATTGTCCGTGCGTTATTGCGATTTTCGGAGTCACCTAGTGCAG | 10500 fluorescence intensity (a.u.)
ACACTACCTTAAAGAAACATCAGTGACATCTCCATCACTCCGGAGTCACCTAGTGCAG | 8750 fluorescence intensity (a.u.)
TTTTCTATTTCCCACTACTTTTCGTCATTTTTCTAATATTCGGAGTCACCTAGTGCAG | 18100 fluorescence intensity (a.u.)
ATATACAGATTTCGATCGGCGACGTTAGTGATCAGCTGGGCGGAGTCACCTAGTGCAG | 35200 fluorescence intensity (a.u.)
GTTCCTTTCAGAAACTGGCATTCGAGTTTTGAGTTTCTCGCGGAGTCACCTAGTGCAG | 8720 fluorescence intensity (a.u.)
TTGTGTGTGCGTTTGTGATTGCGTCGGTCGGTTTCAGTTCCGGAGTCACCTAGTGCAG | 17500 fluorescence intensity (a.u.)
CACTCCACCATTGTCATCTTTACTATCGGTAATTGTTGATCGGAGTCACCTAGTGCAG | 8440 fluorescence intensity (a.u.)
GCTTCTGCTTCTTCTTGTTCTTGTTGCTGTTGGTAATACTCGGAGTCACCTAGTGCAG | 11000 fluorescence intensity (a.u.)
TGTATTTGACTGTTACTGCTTTTGGATTTTGTTTCATTTTCGGAGTCACCTAGTGCAG | 17500 fluorescence intensity (a.u.)
CTCTAATTTTCTTTGCGTGTTCCATCATCAATATGGTATTCGGAGTCACCTAGTGCAG | 10700 fluorescence intensity (a.u.)
TGCCGTGGGATGGGGTTGCGGGAGGAGGAGGGTGCTACTACGGAGTCACCTAGTGCAG | 17000 fluorescence intensity (a.u.)
